Measured values taken from PubChem BioAssay (NCATS).
Inconclusive results are not listed. A number with no mark means an inactive call. Calls of active or inactive are those of the source. Calls follow the shape of the dose curve; as a rule, active = well fitted inhibition curve with a large enough effect; inconclusive = small, poorly fitted or top-dose-only effect; inactive = no such curve, though single readings can be large or run the other way.

Target: Retinaldehyde dehydrogenase 3 (Homo sapiens) (UniProt P47895)
Assay: qHTS for Inhibitors of the Aldehyde Dehydrogenase Family (ALDH1A3) Primary screen (AID 2061315);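 also: plate controls were DMSO vehicle for no effect and reference inhibitor for full effect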
Settings: ALDH inhibition qHTS; series mostly up to 56 µM; activity change, negative = inhibition: at the top concentration

| Structure (SMILES) | activity change, negative = inhibition [%] |
| --- | --- |
| Cc1ccc(O)cc1Nc1ccnc(Nc2cccc(C(N)=O)c2)n1 | -3.01 |
| Cc1cn(-c2cc(NC(=O)c3ccc(C)c(Nc4nccc(-c5cnccn5)n4)c3)cc(C(F)(F)F)c2)cn1 | 3.57 |
| Fc1ccc(-n2cc(CCCCN3CCC4(CC3)OCc3ccccc34)c3ccccc32)cc1 | 1.75 |
| CC(C)C1CCC(C(=O)N[C@@H](Cc2ccccc2)C(=O)O)CC1 (stereo not given in full) | 3.55 |
| CC(C)Oc1ccc(C(=O)NC(CNC(=O)CN(C)C)Cc2ccc(-c3cn4cccc(C(C)O)c4n3)cc2)cc1Cl (stereo not given) | 4.64 |
| CN(C)C(=O)COC(=O)c1cc(-c2ccc(C3CCNCC3)cc2)c2ccc(-c3ccc(C(F)(F)F)cc3)cc2c1 | 6.98 |
| CCC(=C(c1ccc(OCCN2CCCC2)cc1)c1ccc(OCCN2CCCC2)cc1)c1ccccc1 | 23 |
| CN(C)C(CCOc1cccc2ccccc12)c1ccccc1 (stereo not given) | -2.84 |

Tested on: not listed separately
Assay: BET inhibitor-based combinations targeting novel dependencies in MECOM-rearranged (r) AML: SET-2 cell line (AID 2202231); also: nearly all actives have a fitted effect of over 35% in size; also: potency is read from the fitted curve at half-maximal effect;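 as to viability: plate controls were DMSO treated cells for no effect and wells without cells for full effect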
Settings: SET-2 AML cells viability, CellTiter-Glo luminescence, 48 h; viability: stronger effect = lower value, concentration not given here
Outline: (§1)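 Luminescent ATP readout (CellTiter-Glo) after 48 hr drug exposure gives viability. Curves span 11 concentrations and are normalized to DMSO and empty wells. Activity is reported as area under the curve and its Z-transform within each cell line.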

| Structure (SMILES) | Potency | viability [%] |
| --- | --- | --- |
| N#Cc1ccc(COC[C@H]2O[C@@H](n3c(NCc4ccc(Cl)c(Cl)c4)nc4c(N)ncnc43)[C@H](O)[C@@H]2O)cc1 | 7.42 µM (active) |  |
| CCOC(=O)[C@@H](N)Cc1ccc(-c2cc(O[C@H](c3ccc(Cl)cc3-n3ccc(C)n3)C(F)(F)F)nc(N)n2)cc1 | 26.3 µM (active) |  |
| O=C(/C=C\n1cnc(-c2cc(C(F)(F)F)cc(C(F)(F)F)c2)n1)N1CC(F)(F)C1 | 1.66 µM (active) |  |
| CCCc1cc(C)[nH]c(=O)c1CNC(=O)c1cc(-c2ccc(N3CCN(C(C)C)CC3)nc2)cc2c1cnn2C(C)C |  | 110 |

Tested on: not listed separately
Assay: BET inhibitor-based combinations targeting novel dependencies in MECOM-rearranged (r) AML: OCI-AML3 cell line (AID 2202232); also: potency is read from the fitted curve at half-maximal effect; nearly all actives have a fitted effect of over 35% in size
Settings: CellTiter-Glo luminescence, 48 h; Potency: OCI-AML3 viability; series mostly up to 46 µM; viability (% of control): at the top concentration
Outline: as §1

| Structure (SMILES) | Potency |
| --- | --- |
| N#Cc1ccc(COC[C@H]2O[C@@H](n3c(NCc4ccc(Cl)c(Cl)c4)nc4c(N)ncnc43)[C@H](O)[C@@H]2O)cc1 | 2.63 µM (active) |
| CCOC(=O)[C@@H](N)Cc1ccc(-c2cc(O[C@H](c3ccc(Cl)cc3-n3ccc(C)n3)C(F)(F)F)nc(N)n2)cc1 | 11.8 µM (active) |
| O=C(/C=C\n1cnc(-c2cc(C(F)(F)F)cc(C(F)(F)F)c2)n1)N1CC(F)(F)C1 | 2.63 µM (active) |
| CCCc1cc(C)[nH]c(=O)c1CNC(=O)c1cc(-c2ccc(N3CCN(C(C)C)CC3)nc2)cc2c1cnn2C(C)C | 18.6 µM (active) |

Tested on: not listed separately
Assay: BET inhibitor-based combinations targeting novel dependencies in MECOM-rearranged (r) AML: MV-4-11 cell line (AID 2202233); also: potency is read from the fitted curve at half-maximal effect; nearly all actives have a fitted effect of over 45% in size
Settings: MV-4-11 AML viability, CellTiter-Glo luminescence, 48 h; series mostly up to 46 µM; viability, % of control: at the top concentration
Outline: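 Luminescent ATP readout (CellTiter-Glo, 15 min at room temperature) after 48 hr drug exposure gave viability. Dose-response curves, normalized to DMSO and empty-well controls, were summarized as area under the curve and its mean-centred Z-score.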

| Structure (SMILES) | Potency |
| --- | --- |
| N#Cc1ccc(COC[C@H]2O[C@@H](n3c(NCc4ccc(Cl)c(Cl)c4)nc4c(N)ncnc43)[C@H](O)[C@@H]2O)cc1 | 14.8 µM (active) |
| CCOC(=O)[C@@H](N)Cc1ccc(-c2cc(O[C@H](c3ccc(Cl)cc3-n3ccc(C)n3)C(F)(F)F)nc(N)n2)cc1 | 9.34 µM (active) |
| O=C(/C=C\n1cnc(-c2cc(C(F)(F)F)cc(C(F)(F)F)c2)n1)N1CC(F)(F)C1 | 1.32 µM (active) |
| CCCc1cc(C)[nH]c(=O)c1CNC(=O)c1cc(-c2ccc(N3CCN(C(C)C)CC3)nc2)cc2c1cnn2C(C)C | 16.6 µM (active) |
